NIH3T3 tox – kills NIH 3T3 cells. NIH 3T3 viability, CellTiter-Glo ATP luminescence, 48-72 h. Potency, µM (highest dose often 96.7 µM), inactives show top-dose activity change, negative = cytotoxicity, most hits filed as inhibitors. 94,000 compounds, 4.3% hits. AID 1345082; also: % is scaled to controls: 0 for no effect and ±100 for the full control effect; nearly all actives have a fitted effect of over 55% in size
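Cytotoxicity was measured by CellTiter-Glo ATP luminescence after 48 or 72 h compound exposure at 37 °C. Mouse NIH 3T3 fibroblasts were seeded at 400 cells/well and dosed by 23 nL pin transfer.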
hNpr1 antagonist – human Npr1 receptor antagonism | HEK293 hNpr1 GloSensor cGMP, ANP-stimulated luminescence | P16066 | AID 1347048 | Potency, µM (top dose mostly 46.3 µM), inactives show top-dose activity change, negative = inhibition, hits mostly inhibitors | 76,000 compounds, 1.6% hits; calls by dose curve; also: % is scaled to controls: 0 for no effect and ±100 for the full control effect; nearly all actives have a fitted effect of over 60% in size
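HEK293 cells stably expressing human Npr1 and cGMP GloSensor pGS-40F, loaded 2 h with 2% GloSensor reagent, given compound 30 min at room temperature. Luminescence read before and 20 min after 0.1 nM hNppA.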
FLuc inh – blocks purified firefly luciferase enzyme activity | 76,000 compounds, 2.5% hits | P08659 | purified P. pyralis luciferase, luminescence, biochemical | Potency, µM (titrated, usually from 115 µM), hits mostly inhibitors; also: % is scaled to controls: 0 for no effect and ±100 for the full control effect; nearly all actives have a fitted effect of over 65% in size
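Cell-free enzyme assay, 10nM P. pyralis luciferase, luciferin and ATP each at 10uM. Inhibition profiled over a 6-point titration, read as luminescence.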
HEK293 tox – cytotoxic compounds in HEK 293 cells; AID 1345083; HEK 293 viability, ATP luminescence (CellTiter-Glo), 48-72 h; 94,000 compounds, 6.6% hits; Potency, µM (doses to about 115 µM), for inactives: at the top dose activity change, negative = cytotoxicity, actives largely listed as inhibitors; also: % is scaled to controls: 0 for no effect and ±100 for the full control effect; nearly all actives have a fitted effect of over 60% in size
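ATP-coupled CellTiter-Glo luminescence served as viability read-out, recorded 10 min after reagent addition at room temperature. HEK 293 cells, 250 cells/well, had been incubated with pintool-transferred compound for 48 or 72 hr at 37 degree Celsius.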
Npr1 antag conf – confirmation of human Npr1 natriuretic peptide receptor antagonists | shares compounds with hNpr1 antagonist | HEK293 hNpr1 cGMP GloSensor luminescence, ANP-stimulated | Potency, µM (titrated, usually from 57.6 µM), for the others: at the highest dose activity change, negative = inhibition, actives largely listed as inhibitors | 1,400 compounds, 76% hits | AID 1347044; calls by dose curve; also: nearly all actives have a fitted effect of over 70% in size
NPR2 antag – hNpr2 antagonism, selectivity versus Npr1; HEK293 hNpr2 GloSensor cGMP luminescence, CNP-stimulated; 1,400 compounds, 67% hits; shares compounds with hNpr1 antagonist; AID 1347046; Potency, µM (highest dose often 57.6 µM), for the others: at the highest dose activity change, negative = inhibition, actives largely listed as inhibitors; calls by dose curve; also: nearly all actives have a fitted effect of over 70% in size
FLuc counter – inhibits firefly luciferase, false Npr1 antagonist flag | Potency, µM (titrated, usually from 57.6 µM), without a hit: top-dose activity change, negative = inhibition, hits mostly inhibitors | 1,400 compounds, 0.7% hits | AID 1347047 | purified FLuc enzyme, luminescence, Km substrate | shares compounds with hNpr1 antagonist; also: series mostly up to about 58 µM; 0% is about no effect
GloSensor cGMP – counter-screen for Npr1 antagonists: GloSensor control cell line. Potency, µM (highest dose often 57.6 µM), for the others: at the top dose activity change, negative = inhibition, usual class: inhibitors. 1,400 compounds, 69% hits. shares compounds with hNpr1 antagonist. HEK293 GloSensor cGMP, SNP-stimulated, luminescence; calls by dose curve; also: % is scaled to controls: 0 for no effect and ±100 for the full control effect; nearly all actives have a fitted effect of over 70% in size
The depositor's hits bear a star; i = inactive; ? = inconclusive; / = no result shown; [ ] = remark or other dose. In the library only some 11% were active in any assay of this set; here they are far more common. Unless noted, calls follow the shape of the dose curve; as a rule, active = well fitted curve in the direction sought with a large enough effect; inconclusive = small, poorly fitted or top-dose-only effect, or another doubt; inactive = no such curve, though single readings can be large; an effect the other way counts as inactive or inconclusive. Potency is read from the fitted curve at half-maximal effect.

SMILES	NIH3T3 tox	hNpr1 antagonist	FLuc inh	HEK293 tox	Npr1 antag conf	NPR2 antag	FLuc counter	GloSensor cGMP
CC(C)c1ccc(CN2CC[C@@H]3OCC(=O)N(C(C)C)[C@H]3CC2)cc1	?	8.9µM*	i	?	7.9µM*	11µM*	0%[86.2 µM]	6.3µM*
COc1cccc(-c2cc(C3CCN(C(=O)c4ccc(Br)cc4)CC3)[nH]n2)c1	?	?	i	?	27µM*	?	3%	?
Cn1nccc1CN1CCn2c(nn(-c3ccc(C(F)(F)F)cc3)c2=O)C1	?	/	/	?	?	?	-2%	?
Cc1ccc(CNC(=O)C2CCN(c3cc(C(F)(F)F)ncn3)CC2)cc1	-24%	13µM*	i	?	24µM*	22µM*	2%	19µM*
COc1ccccc1CC(=O)N1CCCc2ncc(C(=O)Nc3cccc(F)c3)cc21	89µM*	32µM*	i	63µM*	35µM*	35µM*	-15%[86.2 µM]	35µM*
CCc1ccc(CNC(=O)C2CCN(C(=O)c3ncn4c3COC(c3ccc(F)cc3)C4)CC2)cc1 (stereo not drawn)	-11%	0%	?	-16%	/	/	/	/
COc1ccc(C2Cn3nnc(C(=O)N4CCN(C(=O)c5sccc5C)CC4)c3CO2)cc1 (stereo not drawn)	-8%	?	i	?	22µM*	27µM*	1%	22µM*
COc1ccccc1C(=O)NC1CCN(c2cc(C(F)(F)F)nc(C)n2)CC1	?	?	i	?	?	-29%	3%	?
O=C1Nc2ccccc2OCC12CCN(Cc1ccc(C(F)(F)F)cc1)CC2	-30%	11µM*	i	?	24µM*	24µM*	-2%	24µM*
CN(CCc1noc(C2CN(Cc3ccncc3F)C2)n1)C(=O)C1CC1	-20%	/	/	-26%	/	/	/	/
O=C(Cc1ccsc1)N1CCC2(CC1)CN(Cc1ccccc1)CC2CO (stereo not drawn)	?	-26%	i	?	/	/	/	/
Cn1ncc(CN2CCc3[nH]cnc3C2c2cccc(C#N)c2)c1C1CC1 (stereo not drawn)	-19%	-5%	i	-5%	/	/	/	/
Cc1ccc(-c2cc(N3CCCN(C(=O)c4ccc5c(c4)OCO5)CC3)n[nH]2)cc1C	?	-16%	i	?	/	/	/	/
O=C(CCn1cc(Cl)cn1)N1CCOC(c2ccc(Cl)cc2)C1 (stereo not drawn)	-6%	?	i	79µM*	?	?	4%	0%
CCOC(=O)[C@@H]1CN(C(=O)c2ccno2)[C@H]2c3ccccc3O[C@@H]12	?	/	/	-17%	/	/	/	/
COc1ccc(CN2C(=O)[C@@H]3C[C@@H](CN3C3CCCC3)Oc3ccccc32)cc1	?	?	i	?	-23%[86.2 µM]	?	-5%[86.2 µM]	-5%[86.2 µM]
COc1ccc(OCC(=O)N2CCC(Cc3nc(-c4ccc(F)cc4)no3)CC2)cc1	?	5.6µM*	i	?	4.3µM*	6.1µM*	2%	3.9µM*
COC(=O)c1cccc(NC(=S)N[C@@H]2C=C[C@@H](c3c(C)nn(-c4ccc(F)cc4)c3C)C2)c1	?	?	i	32µM*	22µM*	?	-23%	22µM*
CSc1ccc(CN2CCN(Cc3ccccc3F)C(CCO)C2)cc1 (stereo not drawn)	-18%	-16%	i	?	/	/	/	/
CC(=O)Oc1ccccc1C(=O)Nc1ccc2c(c1)CN(CCc1ccc(F)cc1)C(=O)C(C)O2 (stereo not drawn)	25µM*	16µM*	i	?	24µM*	24µM*	-7%	24µM*
COc1ccccc1-c1ccc2ncc(Nc3ccc(CCO)cc3)n2n1	?	5%[70.6 µM]	?	?	/	/	/	/
c1ccc(CCCN2CC[C@H](c3nnc(-c4ccccc4)o3)C2)cc1	?	-3%[70.6 µM]	i	?	/	/	/	/
O=C(NCc1cccc(F)c1)C1CCc2sc(C(=O)N3CCCCC3)cc2C1 (stereo not drawn)	?	?	i	?	/	/	/	/
COc1ccc(C(=O)N2CCC3(CC2)N=C(c2cccc(Br)c2)NO3)c(OC)c1	?	11µM*	i	?	24µM*	24µM*	6%	22µM*
CC1=C(C(=O)OC(C)C)C(c2ccccc2F)N2C(CC(=O)N3CCCC3)=CSC2=N1 (stereo not drawn)	-4%	?	i	-26%	?	?	1%	?
SMILES	NIH3T3 tox	hNpr1 antagonist	FLuc inh	HEK293 tox	Npr1 antag conf	NPR2 antag	FLuc counter	GloSensor cGMP
CC(C)(Oc1nn(Cc2cccc(Cl)c2)c2ccccc12)C(=O)N1CCN(CCO)CC1	?	?	i	?	?	?	4%	-2%
Cn1nccc1C(=O)N1CCC2(CC1)OCCN(Cc1ccccc1F)C2=O	-20%[138 µM]	32µM*	i	?	35µM*	31µM*	0%[86.2 µM]	31µM*
O=C(OCc1ccccc1)N1CCOCC12CCN(Cc1ncccn1)CC2	?	1%[70.6 µM]	i	-12%[172 µM]	/	/	/	/
Cc1ccccc1S(=O)(=O)N1CCN(C2CCN(Cc3ccccn3)C2=O)CC1 (stereo not drawn)	-28%	-16%	i	-23%	/	/	/	/
CC(C)c1noc(-c2cn(C3CCN(C(=O)c4cccc5[nH]ccc45)C3)nn2)n1 (stereo not drawn)	?	-1%	i	?	/	/	/	/
CNc1nccc(N2CCC(CC(=O)N3CCN(c4ccccc4C)CC3)CC2)n1	45µM*	?	i	28µM*	?	?	7%	?
O=C1CC2(CCN(C(=O)c3ccc4c(c3)OCO4)CC2)Oc2ccccc21	?	6%	i	?	/	/	/	/
CC(=O)N1CC2(CCN(CC3CC3)C2)Cc2ccccc21 (stereo not drawn)	-9%[138 µM]	/	/	-7%[172 µM]	/	/	/	/
O=C(NC1CCCCC1)c1ccc2oc(-c3ccccn3)nc2c1	-4%[138 µM]	/	/	i	/	/	/	/
COc1nccc(N2CCC(CC(=O)N3CCCN(c4ncccn4)CC3)CC2)n1	-31%	22µM*	i	?	24µM*	?	3%	?
CN(C)c1ccc(NC(=O)Cn2cccc2-c2nc(-c3ccccc3)no2)cc1	i	7%	i	?	/	/	/	/
CC(C)c1ccc(C(=O)N2CCc3[nH]nc(C(=O)NCCCc4ccccc4)c3C2)cc1	0%	0%	i	-1%	/	/	/	/

Screens as filed in PubChem BioAssay.
